eIF4H inh = inhibitors of RNA binding by human eIF4H; inhibition, % at 35 µM; Q15056; 290,000 compounds, 0.94% hits; eIF4H fluorescence polarization binding assay;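 further: calls also rest on retests at 20 µM and on dose response follow-up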
PABP polyA inh = blocks human PABP binding to poly(A) RNA | fluorescence polarization | inhibition, % at 35 µM | P11940 | 290,000 compounds, 1% hits;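 further: calls also rest on retests at 20 µM and on dose response follow-up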
MLLE-PAM2 inh = blocks PAM2 peptide binding to the PABP1 MLLE domain; GST-MLLE / FITC-PAM2 fluorescence polarization; inhibition, % at 20 µM; 360,000 compounds, 0.36% hits; AID 588489; in the data active means inhibition above about 35%, passing the limit was not always enough
NRP1-CendR mod = alters CendR peptide binding to human NRP-1; 360,000 compounds, 0.85% hits; AID 602438; inhibition, % at 25 µM; O14786; FAM-RPARPAR peptide binding to NRP-1, fluorescence polarization;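 active means inhibition or corrected inhibition above about 18%, plus a signal ratio from 0.5 to 1.5, limit read from the data, passing the limit was not always enough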
Each line names hits and unclear results; the compound was inactive in the other large screens. The list is not random: actives were taken first. Their share in the collection is about 2.1%. Unless noted, how the calls were made is not given here.

CCOC(=O)/C=C1\SCC(=O)N1CC(O)CN1C(=O)CS/C1=C\C(=O)OCC	eIF4H inh inconclusive, PABP polyA inh 75.2
O=C1CC(c2ccccc2)Sc2nc3ccccc3n21 (stereo not drawn)	none
Cc1csc(=O)n1CC(=O)OCC(=O)Nc1ccc(F)c(F)c1	none (no result: eIF4H inh, PABP polyA inh)
COc1ccc(N2CCN(c3oc(-c4ccco4)nc3C#N)CC2)cc1	eIF4H inh 100
Cc1ccc(S(=O)(=O)N2[C@H](CC(=O)OCc3ccccc3)OC[C@@H]2C(C)C)cc1	none (no result: eIF4H inh, PABP polyA inh, MLLE-PAM2 inh)
Cc1cccc(C)c1NC(=O)c1cc(S(=O)(=O)N2CCOCC2)cn1C	none
CCCCc1cn([C@@H](CCCCN)C(=O)N2CCNCC2)nn1	eIF4H inh inconclusive, PABP polyA inh inconclusive, MLLE-PAM2 inh 48.7, NRP1-CendR mod 22.0
Cc1ccc[n+](-c2[nH]c(=O)sc2/C=N/N=C(\[O-])c2cccnc2)c1	none
C=CCC1(CC=C)CCCN1C(=O)c1cc(COc2cccc(OC)c2)on1	NRP1-CendR mod 21
O=c1oc2cc([N+](=O)[O-])ccc2nc1/C=C(O)/C=C/c1ccccc1	eIF4H inh 72 (no result: MLLE-PAM2 inh, NRP1-CendR mod)
COc1ccc(NC(=O)N(C)[C@H]2C[C@H]3c4[nH]c5ccc(-c6cccc(C)c6)cc5c4CCN3C[C@H]2[C@H](C)O)cc1	none (no result: eIF4H inh, PABP polyA inh)
CC(C)(C)[C@H]1COC(=O)[C@H](NC(=O)OCC2c3ccccc3-c3ccccc32)C/C=C\C[C@@H](CC(=O)N[C@@H](CO)Cc2ccccc2)C(=O)N1	NRP1-CendR mod 19.2 (no result: eIF4H inh, PABP polyA inh)
O=C(CN1C(=O)/C(=C/c2ccccc2Cl)SC1=S)NC1CCS(=O)(=O)C1 (stereo not drawn)	MLLE-PAM2 inh 39
COC(=O)C1=C(C)N(CCCC(=O)O)C(=O)NC1c1ccc(-c2ccccc2)cc1 (stereo not drawn)	NRP1-CendR mod 30
Cc1cccc(N/C(=N/S(=O)(=O)c2ccccc2)c2ccccc2)n1	none
Nc1nnc(CC(=O)N/N=C/c2cc([N+](=O)[O-])cc(Br)c2O)s1	eIF4H inh 86, PABP polyA inh 47
Cc1ccc(S(=O)(=O)N2CCN(C(=O)c3n[nH]c4ccccc34)CC2)cc1	none (no result: eIF4H inh, PABP polyA inh)
C[C@H](CO)N1C[C@H](C)[C@H](CN(C)S(=O)(=O)c2cn(C)cn2)OCc2cnnn2CCCC1=O	none (no result: eIF4H inh, PABP polyA inh)
Cc1c(NC(=O)Nc2cccc(Cl)c2)c(=O)n(-c2ccccc2)n1C	none
CC(C)(C)c1ccc(C(=O)NCc2nnc(SCC(=O)NCc3ccco3)o2)cc1	eIF4H inh 52
COc1ccc(C(=O)NCc2cnn(C)c2C)cc1OC1CCN(C(C)C)CC1	none
CCOC(=O)/C(C#N)=C/c1ccc(N2CCN(C)CC2)cc1	eIF4H inh active
Cc1ccc(OCC(=O)N/N=C\c2ccc(C)o2)c([N+](=O)[O-])c1	none
COc1cc(/C=C2\SC(=O)NC2=O)ccc1Oc1ccc([N+](=O)[O-])cc1[N+](=O)[O-]	none
O=C(O)c1ccc2c(c1)S(=O)(=O)c1cc(Cl)ccc1C2=O	none (no result: eIF4H inh, PABP polyA inh)
O=C(NC(=S)Nc1cccc2cnccc12)c1ccccc1	none
CCCCc1c(C)nc(N2CCCC2)[nH]c1=O	eIF4H inh 65
CC1=NN(c2ccc(C(=O)OC(C)C)cc2)C(=O)/C1=C\C=C\c1ccco1	none
O=C(Nc1cccc(S(=O)(=O)N2CCOCC2)c1)C1=NN(c2ccccc2)C(=O)CC1	NRP1-CendR mod 27
COc1ccc(Cc2nnc3sc(SCC(=O)Nc4ccccc4)nn3c2=O)cc1OC	none (no result: eIF4H inh, PABP polyA inh)
N=C1C(=O)OCC1c1cc(Cl)ccc1NC(=O)Nc1ccccc1 (stereo not drawn)	NRP1-CendR mod 39
CC(C)(C)OC(=O)NCCCC[C@H](NC(=O)c1[nH]cnc1C(=O)Nc1ccc(Cl)cc1)C(=O)OC(C)(C)C	none
CCOC(=O)c1c(-c2ccc(C)o2)csc1NC(=O)COC(=O)c1cccs1	none
O=C(O)c1ccc(Cn2cnc3cccnc32)cc1	MLLE-PAM2 inh 43.0
CCCCn1nc2cc(C(=O)NCc3cc(C(F)(F)F)cc(C(F)(F)F)c3)ccc2c1OC	NRP1-CendR mod 27
C=CCc1c(OC(C)=O)c2ccccc2n(C)c1=O	NRP1-CendR mod 25
Cc1c(NC(=S)Nc2cccc(Cl)c2)c(=O)n(-c2ccccc2)n1C	eIF4H inh active
Cc1cc(=O)oc2c(CN3CCC(C)CC3)c(O)c(Cl)cc12	eIF4H inh inconclusive, PABP polyA inh inconclusive, MLLE-PAM2 inh 51
O=C(COC(=O)CNC(=O)c1ccc(Cl)cc1Cl)NC1CCCCCCC1	none (no result: eIF4H inh, PABP polyA inh)
CC1(C(=O)NS(=O)(=O)c2ccc(Cl)s2)CCN1C(=O)CCc1ccccc1 (stereo not drawn)	none (no result: eIF4H inh, PABP polyA inh)
CCCCCn1c(=O)[nH]c2cc(C(=O)NCCCN3CCC(C)CC3)ccc2c1=O	NRP1-CendR mod 28
Cc1noc(C)c1NC(=O)Nc1ccc2c(c1)C(=O)N([C@H](C)CO)C[C@H](C)[C@@H](CN(C)S(=O)(=O)c1cccs1)O2	none (no result: eIF4H inh, PABP polyA inh)
O=C(NCCc1ccc(Cl)cc1)C1CCC(=O)N(C2CCCCCC2)C1 (stereo not drawn)	none
O=c1c2c3nc4ccccc4nc3n(/N=C/c3ccco3)c2ncn1CCC1=CCCCC1	eIF4H inh 65.3
Cc1ccc(OCC(=O)N/N=C/c2ccccc2)c([N+](=O)[O-])c1	NRP1-CendR mod 18.9
O=C(O)CSc1c2ccccc2cc2ccccc12	MLLE-PAM2 inh 38
CCOC(=O)c1ccc(N2N=C(C)/C(=C/C=C/c3ccco3)C2=O)cc1	eIF4H inh inconclusive, PABP polyA inh 3.0
COC(=O)c1ccc2nc(-c3ccc(C#N)cc3)c(Cc3cccc(Cl)c3)n2c1	none (no result: eIF4H inh, PABP polyA inh, MLLE-PAM2 inh)
CCN(CC)C(=O)C1=C(C)N(CCCOC)C(=O)C(CC(=O)NCCN2CCOCC2)C1 (stereo not drawn)	none (no result: eIF4H inh, PABP polyA inh)
O=C(CSc1nc2ccccc2[nH]1)N1CCN(c2ccccc2)CC1	none
C[C@H](CO)N1C[C@H](C)[C@@H](CN(C)S(=O)(=O)c2cccs2)Oc2c(NC(=O)NC3CCCCC3)cccc2C1=O	none (no result: eIF4H inh, PABP polyA inh)
COc1cc(NC(=O)CN2C(=O)COc3ccc(S(=O)(=O)N4CCCC4)cc32)cc(OC)c1	none
CCN1C/C(=C/c2ccc(N3CCOCC3)cc2)C(=O)/C(=C/c2ccc(N3CCOCC3)cc2)C1	eIF4H inh inconclusive
COc1ccc(Br)cc1[C@H]1[C@H]2C=CC[C@@H](C)[C@@H]2C(=O)N1Cc1ccccc1	none
Cc1[nH]n(C(N)=S)c(=O)c1N=Nc1ccc(S(=O)(=O)N2CCCCCC2)cc1	MLLE-PAM2 inh 39.9
O=[N+]([O-])c1ccc2[nH]c(O)c(N=NC(=S)NCC3CCCO3)c2c1 (stereo not drawn)	none
CN(C(=O)COC(=O)c1ccccc1SCC(=O)N1CCCC1)C1(C#N)CCCCC1	none (no result: eIF4H inh, PABP polyA inh)
O=[N+]([O-])c1ccc(-c2ccc(/C=N/c3c(-c4ccco4)nc4ccccn34)o2)cc1	eIF4H inh inconclusive, PABP polyA inh 60.0
O=C(CSc1nc2sccc2c(=O)[nH]1)N1CCN(c2ccccc2)CC1	PABP polyA inh 41
CCOc1cc(/C=C2/N=C(C)C(C(=O)OC)=C2O)ccc1O	none
CC(=O)Nc1cccc(-c2ccnc3c2CC(C(=O)NCc2ccco2)O3)c1 (stereo not drawn)	none (no result: eIF4H inh, PABP polyA inh)
O=C(NCCCn1ccnc1)c1nn2c(C(F)(F)F)cc(-c3ccc(Br)cc3)nc2c1Cl	NRP1-CendR mod 30
CC(Oc1ccc(Cl)cc1Cl)C(=O)Nc1ccc(O)cc1 (stereo not drawn)	eIF4H inh 2.6
O=C1NC(=O)/C(=C/c2ccco2)N1	NRP1-CendR mod 25 (no result: eIF4H inh, PABP polyA inh)
N#C/C(=C/c1cccn1-c1cccc(C(=O)O)c1)c1ccc(Cl)cc1	PABP polyA inh 34
